Data reported in the supplement of paper PMC11732987, “Enantioselective OTUD7B fragment discovery through chemoproteomics screening and high-throughput optimisation” (Communications Chemistry, 2025).

Experiments:
Assay in all cases: log2 ratio of Biotin-Ahx-Ub-VS probe labelling (fragment/DMSO); higher = less target engagement (more negative = stronger competition), active = hit call of the paper (q ≤ 0.05, log2 ratio ≤ -1)
Details in all cases: compound concentration: 200 uM; treatment time: 3 h
[1] = target: T1, USP42 (UniProt Q9H9J4)
T1 sequence (whole entry): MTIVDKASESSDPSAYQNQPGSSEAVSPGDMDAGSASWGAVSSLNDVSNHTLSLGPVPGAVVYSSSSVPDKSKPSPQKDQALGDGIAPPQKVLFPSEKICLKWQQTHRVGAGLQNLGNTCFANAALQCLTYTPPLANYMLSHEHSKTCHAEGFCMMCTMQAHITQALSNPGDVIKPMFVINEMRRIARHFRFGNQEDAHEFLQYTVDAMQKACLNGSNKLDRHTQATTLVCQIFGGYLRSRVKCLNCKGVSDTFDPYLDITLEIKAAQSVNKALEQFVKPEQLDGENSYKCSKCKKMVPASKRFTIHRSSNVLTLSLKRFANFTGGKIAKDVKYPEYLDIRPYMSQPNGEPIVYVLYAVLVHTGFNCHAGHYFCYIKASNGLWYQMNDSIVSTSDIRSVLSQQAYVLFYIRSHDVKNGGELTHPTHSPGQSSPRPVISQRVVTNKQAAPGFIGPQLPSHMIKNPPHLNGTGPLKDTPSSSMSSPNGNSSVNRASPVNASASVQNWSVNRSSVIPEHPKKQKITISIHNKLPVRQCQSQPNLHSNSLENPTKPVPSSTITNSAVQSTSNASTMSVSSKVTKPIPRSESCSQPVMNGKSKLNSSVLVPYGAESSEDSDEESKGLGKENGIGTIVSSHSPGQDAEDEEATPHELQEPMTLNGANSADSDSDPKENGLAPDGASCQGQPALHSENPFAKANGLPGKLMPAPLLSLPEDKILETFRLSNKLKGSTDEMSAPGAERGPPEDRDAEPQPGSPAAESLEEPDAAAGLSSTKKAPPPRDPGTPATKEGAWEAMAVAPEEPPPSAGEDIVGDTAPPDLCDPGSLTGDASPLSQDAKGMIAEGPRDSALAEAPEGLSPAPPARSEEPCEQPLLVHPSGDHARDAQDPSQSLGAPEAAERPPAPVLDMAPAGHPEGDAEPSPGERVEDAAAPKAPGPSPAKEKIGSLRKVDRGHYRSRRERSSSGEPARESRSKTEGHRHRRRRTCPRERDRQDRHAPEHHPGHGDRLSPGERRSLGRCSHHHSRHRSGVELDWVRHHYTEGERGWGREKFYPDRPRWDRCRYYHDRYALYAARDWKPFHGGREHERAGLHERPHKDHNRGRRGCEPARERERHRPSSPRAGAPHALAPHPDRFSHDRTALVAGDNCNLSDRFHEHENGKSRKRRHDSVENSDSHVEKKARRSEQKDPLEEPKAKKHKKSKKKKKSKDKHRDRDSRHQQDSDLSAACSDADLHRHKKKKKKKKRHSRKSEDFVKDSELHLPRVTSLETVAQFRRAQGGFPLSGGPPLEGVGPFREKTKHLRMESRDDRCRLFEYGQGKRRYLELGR
In short: (§1)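 Triplicate samples of HEK293T lysate, 495 µg each, received fragment at 200 µM or vehicle for 3 h, followed by Biotin-Ahx-Ub-VS (0.5 µM final) for 1 h. After NeutrAvidin enrichment of labelled DUBs and LysC/trypsin digestion, peptides were run by diaPASEF LC-MS/MS. The values are average log2 fragment/vehicle ratios from global-median-normalised Spectronaut label-free quantities, tested by unpaired t-test on proteins having ≥2 unique peptides.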

[2] = target: USP46 (UniProt P62068)
Chain of USP46 (P62068 whole entry): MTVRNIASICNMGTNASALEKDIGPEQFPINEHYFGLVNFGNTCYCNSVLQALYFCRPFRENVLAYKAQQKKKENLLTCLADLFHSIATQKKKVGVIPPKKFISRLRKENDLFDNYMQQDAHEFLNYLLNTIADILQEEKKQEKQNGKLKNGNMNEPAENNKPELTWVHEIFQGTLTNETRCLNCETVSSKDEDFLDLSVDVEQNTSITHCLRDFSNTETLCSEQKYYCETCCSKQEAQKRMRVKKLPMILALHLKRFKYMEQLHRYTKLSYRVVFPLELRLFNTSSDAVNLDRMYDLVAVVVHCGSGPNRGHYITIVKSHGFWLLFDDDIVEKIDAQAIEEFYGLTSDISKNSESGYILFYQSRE
In short: as §1

[3] = target: T2, USP47 (UniProt Q96K76)
T2 sequence (whole entry): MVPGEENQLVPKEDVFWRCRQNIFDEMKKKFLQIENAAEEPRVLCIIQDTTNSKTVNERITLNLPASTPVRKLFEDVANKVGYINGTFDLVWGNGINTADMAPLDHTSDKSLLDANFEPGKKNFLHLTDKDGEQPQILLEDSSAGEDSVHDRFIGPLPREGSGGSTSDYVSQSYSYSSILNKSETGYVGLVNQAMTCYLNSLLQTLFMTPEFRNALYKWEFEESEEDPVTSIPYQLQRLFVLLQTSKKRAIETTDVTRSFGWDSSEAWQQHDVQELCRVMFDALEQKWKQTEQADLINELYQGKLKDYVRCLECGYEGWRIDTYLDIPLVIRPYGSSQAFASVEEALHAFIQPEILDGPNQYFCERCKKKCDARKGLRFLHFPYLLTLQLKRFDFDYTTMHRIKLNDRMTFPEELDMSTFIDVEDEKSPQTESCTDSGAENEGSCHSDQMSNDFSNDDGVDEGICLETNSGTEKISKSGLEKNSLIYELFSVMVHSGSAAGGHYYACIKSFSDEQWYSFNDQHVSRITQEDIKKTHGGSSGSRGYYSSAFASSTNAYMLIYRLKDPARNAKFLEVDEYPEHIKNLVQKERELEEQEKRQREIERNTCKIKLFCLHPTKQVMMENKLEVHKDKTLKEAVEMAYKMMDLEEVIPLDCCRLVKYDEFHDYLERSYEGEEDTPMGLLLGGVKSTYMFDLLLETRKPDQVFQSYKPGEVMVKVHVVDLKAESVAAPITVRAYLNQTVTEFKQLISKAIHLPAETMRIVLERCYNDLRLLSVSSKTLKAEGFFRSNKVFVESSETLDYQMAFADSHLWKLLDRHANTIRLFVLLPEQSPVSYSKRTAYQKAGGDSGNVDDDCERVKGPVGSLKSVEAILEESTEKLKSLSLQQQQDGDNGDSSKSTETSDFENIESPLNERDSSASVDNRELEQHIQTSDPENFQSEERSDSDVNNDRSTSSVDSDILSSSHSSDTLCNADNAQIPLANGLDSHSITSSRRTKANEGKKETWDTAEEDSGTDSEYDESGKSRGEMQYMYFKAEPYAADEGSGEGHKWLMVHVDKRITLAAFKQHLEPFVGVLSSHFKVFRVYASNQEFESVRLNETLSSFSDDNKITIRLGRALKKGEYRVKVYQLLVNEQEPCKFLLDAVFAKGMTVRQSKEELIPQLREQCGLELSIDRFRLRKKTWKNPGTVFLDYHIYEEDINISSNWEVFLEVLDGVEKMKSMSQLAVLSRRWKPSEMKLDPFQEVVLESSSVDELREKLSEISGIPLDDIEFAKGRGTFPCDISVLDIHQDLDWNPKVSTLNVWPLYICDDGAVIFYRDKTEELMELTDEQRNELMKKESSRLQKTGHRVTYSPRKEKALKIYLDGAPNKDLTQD
In short: as §1

[4] = target: T3, USP48 (UniProt Q86UV5)
T3 sequence (whole entry): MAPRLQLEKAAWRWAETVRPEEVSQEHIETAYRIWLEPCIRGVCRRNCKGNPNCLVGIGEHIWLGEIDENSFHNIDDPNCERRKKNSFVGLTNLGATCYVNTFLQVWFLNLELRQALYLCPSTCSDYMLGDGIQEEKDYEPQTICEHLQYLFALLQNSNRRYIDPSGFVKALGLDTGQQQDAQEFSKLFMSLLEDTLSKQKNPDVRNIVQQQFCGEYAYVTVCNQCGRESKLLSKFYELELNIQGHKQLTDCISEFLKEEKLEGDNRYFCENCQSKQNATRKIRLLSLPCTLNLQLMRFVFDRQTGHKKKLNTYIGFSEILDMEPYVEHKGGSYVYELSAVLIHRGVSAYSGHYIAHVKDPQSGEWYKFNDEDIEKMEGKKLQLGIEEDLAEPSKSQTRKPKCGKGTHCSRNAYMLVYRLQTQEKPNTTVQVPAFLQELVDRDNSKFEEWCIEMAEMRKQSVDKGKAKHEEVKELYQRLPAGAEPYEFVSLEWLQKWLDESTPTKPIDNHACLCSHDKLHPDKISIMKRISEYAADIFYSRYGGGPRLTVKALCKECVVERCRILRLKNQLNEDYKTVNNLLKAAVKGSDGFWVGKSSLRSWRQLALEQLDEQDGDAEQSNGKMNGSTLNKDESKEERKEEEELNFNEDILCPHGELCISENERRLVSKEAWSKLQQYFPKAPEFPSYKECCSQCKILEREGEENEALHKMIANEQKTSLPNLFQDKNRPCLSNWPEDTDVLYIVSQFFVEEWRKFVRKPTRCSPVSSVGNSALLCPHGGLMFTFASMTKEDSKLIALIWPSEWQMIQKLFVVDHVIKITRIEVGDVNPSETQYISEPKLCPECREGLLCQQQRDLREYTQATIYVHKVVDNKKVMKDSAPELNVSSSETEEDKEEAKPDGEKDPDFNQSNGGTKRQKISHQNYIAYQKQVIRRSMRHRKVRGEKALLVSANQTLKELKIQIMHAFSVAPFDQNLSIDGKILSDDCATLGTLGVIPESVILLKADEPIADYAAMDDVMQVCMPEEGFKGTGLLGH
In short: as §1

[5] = target: T4, USP5 (UniProt P45974)
T4 sequence (whole entry): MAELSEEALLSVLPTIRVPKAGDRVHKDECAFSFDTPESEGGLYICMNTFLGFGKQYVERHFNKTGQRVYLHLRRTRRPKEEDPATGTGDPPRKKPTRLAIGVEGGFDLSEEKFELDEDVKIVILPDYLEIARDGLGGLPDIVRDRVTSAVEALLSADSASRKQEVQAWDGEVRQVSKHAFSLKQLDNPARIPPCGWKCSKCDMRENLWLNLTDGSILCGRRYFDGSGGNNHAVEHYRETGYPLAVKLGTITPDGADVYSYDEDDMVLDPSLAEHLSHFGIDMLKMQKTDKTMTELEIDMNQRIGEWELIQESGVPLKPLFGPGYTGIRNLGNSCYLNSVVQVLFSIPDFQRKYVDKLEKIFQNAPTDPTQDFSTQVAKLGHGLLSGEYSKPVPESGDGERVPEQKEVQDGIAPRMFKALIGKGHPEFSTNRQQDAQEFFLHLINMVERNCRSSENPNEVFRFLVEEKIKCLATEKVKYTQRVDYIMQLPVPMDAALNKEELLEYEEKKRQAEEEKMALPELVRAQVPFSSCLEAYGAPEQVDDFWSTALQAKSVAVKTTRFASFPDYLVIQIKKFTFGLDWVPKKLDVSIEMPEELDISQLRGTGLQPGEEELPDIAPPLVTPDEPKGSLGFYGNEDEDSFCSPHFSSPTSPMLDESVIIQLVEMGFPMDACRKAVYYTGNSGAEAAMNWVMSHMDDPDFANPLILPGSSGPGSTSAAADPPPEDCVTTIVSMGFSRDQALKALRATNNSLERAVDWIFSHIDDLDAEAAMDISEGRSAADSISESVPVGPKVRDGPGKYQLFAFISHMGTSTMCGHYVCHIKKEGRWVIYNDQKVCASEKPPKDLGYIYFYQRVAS
In short: as §1

[6] = target: USP54 (UniProt Q70EL1)
Chain of USP54 (Q70EL1 whole entry): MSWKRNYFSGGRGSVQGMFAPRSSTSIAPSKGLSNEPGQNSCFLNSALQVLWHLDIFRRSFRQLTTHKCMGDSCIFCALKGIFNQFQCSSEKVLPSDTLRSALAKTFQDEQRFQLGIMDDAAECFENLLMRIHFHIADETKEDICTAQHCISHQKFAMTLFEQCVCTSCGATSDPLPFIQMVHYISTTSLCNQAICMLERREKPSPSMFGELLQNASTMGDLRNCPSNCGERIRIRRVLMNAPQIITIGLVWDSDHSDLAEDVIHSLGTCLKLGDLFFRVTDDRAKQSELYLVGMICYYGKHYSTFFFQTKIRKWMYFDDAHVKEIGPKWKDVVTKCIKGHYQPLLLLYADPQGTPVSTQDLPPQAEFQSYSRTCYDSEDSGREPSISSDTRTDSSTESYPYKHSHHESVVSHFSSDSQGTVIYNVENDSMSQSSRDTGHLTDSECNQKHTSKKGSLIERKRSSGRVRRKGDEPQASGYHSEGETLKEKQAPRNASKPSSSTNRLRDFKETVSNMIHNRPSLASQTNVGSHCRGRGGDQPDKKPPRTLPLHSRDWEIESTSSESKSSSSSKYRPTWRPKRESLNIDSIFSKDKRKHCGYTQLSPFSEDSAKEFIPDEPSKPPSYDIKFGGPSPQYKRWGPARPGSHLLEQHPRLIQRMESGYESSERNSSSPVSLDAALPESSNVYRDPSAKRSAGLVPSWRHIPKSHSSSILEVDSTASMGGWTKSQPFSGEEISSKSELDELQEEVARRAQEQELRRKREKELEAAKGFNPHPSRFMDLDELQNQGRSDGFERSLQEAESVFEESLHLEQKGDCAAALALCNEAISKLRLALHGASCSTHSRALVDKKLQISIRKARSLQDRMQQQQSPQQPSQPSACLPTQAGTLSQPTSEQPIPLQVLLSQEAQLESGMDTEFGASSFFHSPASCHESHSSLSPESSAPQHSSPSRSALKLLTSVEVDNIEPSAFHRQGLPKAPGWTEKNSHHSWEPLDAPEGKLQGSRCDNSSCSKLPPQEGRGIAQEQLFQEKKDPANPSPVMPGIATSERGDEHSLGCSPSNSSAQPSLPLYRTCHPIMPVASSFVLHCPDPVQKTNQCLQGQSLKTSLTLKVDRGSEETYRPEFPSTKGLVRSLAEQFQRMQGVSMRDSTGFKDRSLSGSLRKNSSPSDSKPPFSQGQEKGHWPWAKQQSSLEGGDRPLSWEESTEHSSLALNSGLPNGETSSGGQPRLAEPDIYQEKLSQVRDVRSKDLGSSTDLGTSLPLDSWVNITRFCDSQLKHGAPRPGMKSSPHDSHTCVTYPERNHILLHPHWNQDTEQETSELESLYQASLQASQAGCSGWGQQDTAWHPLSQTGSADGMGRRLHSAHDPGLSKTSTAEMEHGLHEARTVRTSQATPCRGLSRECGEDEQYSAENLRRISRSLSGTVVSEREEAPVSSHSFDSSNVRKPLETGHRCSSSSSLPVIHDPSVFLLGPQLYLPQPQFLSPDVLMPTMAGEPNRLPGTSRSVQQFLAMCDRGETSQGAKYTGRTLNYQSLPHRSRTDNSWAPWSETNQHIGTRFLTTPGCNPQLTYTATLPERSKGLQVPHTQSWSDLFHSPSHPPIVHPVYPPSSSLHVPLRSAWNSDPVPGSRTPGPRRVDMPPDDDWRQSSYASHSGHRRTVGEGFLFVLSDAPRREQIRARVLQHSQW
In short: as §1

[7] = target: USP7 (UniProt Q93009)
In short: as §1

[8] = target: T5, USP8 (UniProt P40818)
T5 sequence (whole entry): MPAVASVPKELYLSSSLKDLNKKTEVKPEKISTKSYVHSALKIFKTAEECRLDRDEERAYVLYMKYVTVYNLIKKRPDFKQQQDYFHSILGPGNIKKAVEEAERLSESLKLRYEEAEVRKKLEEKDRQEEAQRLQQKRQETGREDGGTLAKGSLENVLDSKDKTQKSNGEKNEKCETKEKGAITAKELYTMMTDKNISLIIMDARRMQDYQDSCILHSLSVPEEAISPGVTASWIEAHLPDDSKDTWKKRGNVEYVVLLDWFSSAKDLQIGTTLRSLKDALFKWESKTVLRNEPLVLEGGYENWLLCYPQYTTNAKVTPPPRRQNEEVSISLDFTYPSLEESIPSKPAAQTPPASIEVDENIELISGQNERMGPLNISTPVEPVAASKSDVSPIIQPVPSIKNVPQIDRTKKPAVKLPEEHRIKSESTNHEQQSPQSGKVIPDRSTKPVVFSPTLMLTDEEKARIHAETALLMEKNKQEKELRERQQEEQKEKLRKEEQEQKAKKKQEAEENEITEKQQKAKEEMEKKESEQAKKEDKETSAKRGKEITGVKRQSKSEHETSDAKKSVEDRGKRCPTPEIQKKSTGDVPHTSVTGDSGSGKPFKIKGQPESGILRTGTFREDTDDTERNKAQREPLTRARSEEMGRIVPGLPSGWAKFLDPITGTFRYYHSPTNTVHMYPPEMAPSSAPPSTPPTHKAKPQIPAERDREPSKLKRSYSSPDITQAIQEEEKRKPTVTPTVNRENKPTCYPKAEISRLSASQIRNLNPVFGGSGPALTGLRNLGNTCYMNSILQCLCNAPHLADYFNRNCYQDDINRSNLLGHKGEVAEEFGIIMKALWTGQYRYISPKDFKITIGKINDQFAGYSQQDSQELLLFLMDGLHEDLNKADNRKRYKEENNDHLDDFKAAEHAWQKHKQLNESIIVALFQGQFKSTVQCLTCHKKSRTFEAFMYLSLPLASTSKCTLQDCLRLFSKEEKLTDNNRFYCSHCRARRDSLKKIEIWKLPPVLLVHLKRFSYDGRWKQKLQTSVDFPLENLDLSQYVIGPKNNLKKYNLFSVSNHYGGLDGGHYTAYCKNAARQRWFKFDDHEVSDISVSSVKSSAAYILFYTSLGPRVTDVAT
In short: as §1

[9] = target: USP9X (UniProt Q93008)
Chain of USP9X (Q93008 whole entry): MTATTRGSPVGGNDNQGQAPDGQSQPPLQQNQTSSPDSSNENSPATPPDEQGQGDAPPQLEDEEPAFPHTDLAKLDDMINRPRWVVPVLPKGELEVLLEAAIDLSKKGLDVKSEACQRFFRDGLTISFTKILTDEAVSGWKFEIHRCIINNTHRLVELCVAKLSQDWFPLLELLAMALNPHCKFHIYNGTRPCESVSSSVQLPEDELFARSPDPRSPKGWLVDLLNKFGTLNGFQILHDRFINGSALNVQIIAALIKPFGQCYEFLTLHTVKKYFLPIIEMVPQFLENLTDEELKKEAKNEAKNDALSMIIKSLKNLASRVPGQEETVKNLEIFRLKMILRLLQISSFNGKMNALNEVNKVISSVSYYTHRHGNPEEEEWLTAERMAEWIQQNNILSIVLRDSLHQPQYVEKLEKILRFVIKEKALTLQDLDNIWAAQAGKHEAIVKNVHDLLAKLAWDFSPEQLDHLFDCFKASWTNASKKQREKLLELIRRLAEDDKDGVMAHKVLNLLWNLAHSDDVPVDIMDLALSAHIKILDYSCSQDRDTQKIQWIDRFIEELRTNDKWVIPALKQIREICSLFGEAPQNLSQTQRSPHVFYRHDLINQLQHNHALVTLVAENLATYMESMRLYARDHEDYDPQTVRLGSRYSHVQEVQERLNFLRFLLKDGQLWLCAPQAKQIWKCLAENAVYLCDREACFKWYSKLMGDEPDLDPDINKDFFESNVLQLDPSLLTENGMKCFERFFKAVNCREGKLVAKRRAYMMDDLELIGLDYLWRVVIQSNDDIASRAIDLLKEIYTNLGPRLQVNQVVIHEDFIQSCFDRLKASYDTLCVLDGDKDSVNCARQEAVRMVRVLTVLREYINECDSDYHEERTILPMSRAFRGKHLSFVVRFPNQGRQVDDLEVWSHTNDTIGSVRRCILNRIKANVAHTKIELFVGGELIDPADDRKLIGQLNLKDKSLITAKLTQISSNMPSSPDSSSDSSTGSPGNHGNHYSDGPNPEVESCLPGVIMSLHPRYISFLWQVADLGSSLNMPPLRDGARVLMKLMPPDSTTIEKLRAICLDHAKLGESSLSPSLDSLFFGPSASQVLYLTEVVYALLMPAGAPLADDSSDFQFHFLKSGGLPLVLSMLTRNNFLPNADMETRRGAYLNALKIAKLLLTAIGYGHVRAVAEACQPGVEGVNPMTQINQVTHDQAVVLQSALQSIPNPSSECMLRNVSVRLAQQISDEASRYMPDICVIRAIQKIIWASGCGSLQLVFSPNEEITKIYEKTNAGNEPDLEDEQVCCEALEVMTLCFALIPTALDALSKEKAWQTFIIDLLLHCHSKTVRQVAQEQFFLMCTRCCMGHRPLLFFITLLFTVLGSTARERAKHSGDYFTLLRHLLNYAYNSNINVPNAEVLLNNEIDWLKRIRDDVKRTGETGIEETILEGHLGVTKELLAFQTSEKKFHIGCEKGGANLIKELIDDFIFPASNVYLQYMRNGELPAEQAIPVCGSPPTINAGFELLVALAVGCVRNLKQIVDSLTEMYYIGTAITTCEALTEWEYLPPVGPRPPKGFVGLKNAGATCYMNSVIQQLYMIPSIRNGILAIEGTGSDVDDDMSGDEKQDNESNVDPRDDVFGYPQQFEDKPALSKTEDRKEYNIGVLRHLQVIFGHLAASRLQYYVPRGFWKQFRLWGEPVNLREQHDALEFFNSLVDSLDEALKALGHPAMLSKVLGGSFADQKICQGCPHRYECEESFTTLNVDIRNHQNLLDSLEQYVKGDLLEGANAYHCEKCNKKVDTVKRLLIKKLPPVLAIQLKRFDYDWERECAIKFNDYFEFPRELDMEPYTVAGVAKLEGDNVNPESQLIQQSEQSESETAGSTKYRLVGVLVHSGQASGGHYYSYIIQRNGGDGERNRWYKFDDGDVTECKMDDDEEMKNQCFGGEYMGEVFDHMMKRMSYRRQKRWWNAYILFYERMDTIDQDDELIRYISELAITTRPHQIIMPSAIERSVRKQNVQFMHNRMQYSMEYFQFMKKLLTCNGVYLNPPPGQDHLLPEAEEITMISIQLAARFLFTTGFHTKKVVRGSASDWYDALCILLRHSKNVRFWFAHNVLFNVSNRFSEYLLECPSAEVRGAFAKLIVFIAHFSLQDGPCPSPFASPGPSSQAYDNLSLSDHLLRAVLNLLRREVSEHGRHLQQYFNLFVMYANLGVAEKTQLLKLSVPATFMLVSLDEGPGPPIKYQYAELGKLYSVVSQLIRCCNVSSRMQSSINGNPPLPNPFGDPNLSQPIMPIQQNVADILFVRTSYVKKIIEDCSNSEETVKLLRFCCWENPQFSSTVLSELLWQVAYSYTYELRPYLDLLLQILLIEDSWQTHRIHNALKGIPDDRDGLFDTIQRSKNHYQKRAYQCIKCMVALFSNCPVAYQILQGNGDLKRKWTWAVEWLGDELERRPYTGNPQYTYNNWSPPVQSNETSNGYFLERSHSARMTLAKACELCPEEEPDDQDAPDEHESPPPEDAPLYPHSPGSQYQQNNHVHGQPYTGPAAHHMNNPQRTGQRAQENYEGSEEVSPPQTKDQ
In short: as §1

[10] = target: UniProt O00487
Chain of UniProt O00487 (O00487 whole entry): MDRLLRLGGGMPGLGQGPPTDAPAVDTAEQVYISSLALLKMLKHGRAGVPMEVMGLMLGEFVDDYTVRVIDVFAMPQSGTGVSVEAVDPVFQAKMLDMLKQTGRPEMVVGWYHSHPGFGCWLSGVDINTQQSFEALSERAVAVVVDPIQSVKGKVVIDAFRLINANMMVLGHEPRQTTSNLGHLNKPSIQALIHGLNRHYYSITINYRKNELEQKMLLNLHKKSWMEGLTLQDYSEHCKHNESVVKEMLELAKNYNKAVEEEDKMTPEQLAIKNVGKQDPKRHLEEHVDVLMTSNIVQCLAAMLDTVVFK
In short: as §1

Measured: log2 ratio of Biotin-Ahx-Ub-VS probe labelling

Cc1ccc(N(C(=O)CCl)C2C=CS(=O)(=O)C2)cc1 (stereo not given)
inactive: [1] 0.262 | [2] -0.055 | [4] -0.839 | [5] 0.431 | [6] -0.495 | [8] 0.108 | [9] 0.0636 | [10] 0.0368
active: [3] -1.11 | [7] -1.19
